The nature of experiment [1]: qHTS assay for small molecules that induce genotoxicity in human embryonic kidney cells expressing luciferase-tagged ATAD5 (AID 651632). Also: nearly all actives have a fitted effect of over 15% in size. In short, it runs like this:
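Test compounds were delivered by pin tool onto HEK293T reporter cells (2,000/well) expressing ATAD5 fused to luciferase. After 16 hr at 37C, 5% CO2, Amplite was added for 30 min at room temperature and luminescence was measured.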

Experiment [2] can be described thus: qHTS assay for small molecule agonists of the p53 signaling pathway - cell viability (AID 651633; calls by dose curve; also: nearly all actives have a fitted effect of over 30% in size; also: potency is read from the fitted curve at half-maximal effect). The method in brief: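 Viability counter-read: CellTiter-Glo luminescence (30 min, room temperature) in the same p53RE-bla plates. These plates had been exposed to compounds for 16 h at 37 C.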
For orientation: Quantitative high-throughput screening tests each substance at several concentrations.

A short description of experiment [3]: qHTS assay for small molecules that induce genotoxicity in human embryonic kidney cells expressing luciferase-tagged ATAD5 - cell viability (AID 651634; calls by dose curve; also: nearly all actives have a fitted effect of over 25% in size; also: potency is read from the fitted curve at half-maximal effect). In short, it runs like this: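 Quantitative high-throughput format. HEK293T cells expressing ATAD5 fused to luciferase were plated at 2,000 cells/well and treated 15.5 hr with compound versus DMSO. Viability was determined by fluorescent live-cell protease substrate, 30 min at 37C.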

Experiment [4] is described as follows: qHTS assay for small molecule disruptors of the mitochondrial membrane potential - cell viability (AID 720634; calls by dose curve; also: nearly all actives have a fitted effect of over 20% in size; also: potency is read from the fitted curve at half-maximal effect). In short, it runs like this: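 Same-well counter-screen: following the MMP dye addition, CellTiter-Glo was added to 1 hr compound-treated HepG2 cells and luminescence read after 30 min at room temperature.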
The nature of experiment [5]: qHTS assay for small molecule disruptors of the mitochondrial membrane potential (AID 720635). Also: potency is read from the fitted curve at half-maximal effect. The method in brief: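 Mitochondrial membrane potential tracked with Mito-MPS dye, red aggregates (ex 540/em 590 nm) against green monomers (ex 490/em 535 nm). Compound treatment 1 hr at 37C, dye 30 min in HepG2.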
A short description of experiment [6]: qHTS assay to test for compound auto fluorescence at 590 nm (red) in HepG2 cells (AID 720674). In short, it runs like this: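 We screened compounds on adherent HepG2 cells, incubating them for an hour at 37 C in 5% CO2 before reading emission at 590 nm under 540 nm excitation; values reflect equivalence to Rose Bengal sodium fluorescence.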
Experiment [7] in a line: qHTS assay to test for compound auto fluorescence at 535 nm (green) in HepG2 cells (AID 720675).
A short description of experiment [8]: qHTS assay to test for compound auto fluorescence at 460 nm (blue) in HEK293 cells (AID 720678). The method in brief: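 Measured: blue fluorescence (Ex 405/Em 460 nm) of compound-treated HEK293 cells, incubated overnight at 37C with 5% CO2 and scaled to triamterene equivalents.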
Experiment [9] in a line: qHTS assay to test for compound auto fluorescence at 590 nm (red) in HEK293 cells (AID 720679). In short, it runs like this: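 Using HEK293 cells at 2,000 per well, the screen added 23 nL of each compound after cell attachment and incubated overnight (37C, 5% CO2). The plate reader then captured red-label fluorescence, Ex/Em 540/590nm.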
Experiment [10] can be described thus: qHTS assay for small molecule agonists of the p53 signaling pathway (AID 651631; calls by dose curve; also: nearly all actives have a fitted effect of over 15% in size; also: potency is read from the fitted curve at half-maximal effect). The method in brief: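 HCT-116 cells carrying a beta-lactamase reporter under p53 response elements were dosed with compound for 16 h at 37 °C. LiveBLAzer B/G FRET substrate was then added for 2 h at room temperature, and fluorescence intensity was read to detect pathway agonism.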

Molecules are shown by their SMILES. Inconclusive results are not listed. The source made the active and inactive calls. Unless noted, calls follow the shape of the dose curve; as a rule, active = well fitted curve in the direction sought with a large enough effect in the repeat runs; inconclusive = weak or mixed curves; inactive = no such curve, though single readings can be large; an effect the other way counts as inactive or inconclusive.

For the compound `O=C(OC[C@H]1O[C@](O)(COC(=O)c2cccnc2)[C@@H](OC(=O)c2cccnc2)[C@@H]1OC(=O)c1cccnc1)c1cccnc1`, the Potency entry in experiment [1], in experiment [2], in experiment [3], in experiment [4], in experiment [5] and in experiment [6] was “inactive” in each case. Moreover, the Potency result in experiment [7], in [8] and in experiment [9] was “inactive” each time.
On to `COc1ccc(CNCC(O)COc2ccc3[nH]c(=O)ccc3c2)cc1OC` (stereo not drawn), for which the Potency entry in [10], in experiment [2], in [3], in experiment [4], in [5] and in experiment [7] was “inactive” each time. For the same compound, the Potency entry in [8] and in experiment [9] was “inactive” throughout.
For the compound `Nc1ncnc2c1ncn2[C@@H]1O[C@H](COP(=O)(O)OP(=O)(O)OP(=O)(O)O)[C@@H](O)[C@H]1O`, the figures for the Potency in [10] and in experiment [4] were 26.6 µM (active) and 9.44 µM (active), respectively. Moreover, the Potency result in experiment [2], in [3], in [6], in experiment [7], in [8] and in experiment [9] was “inactive” in each case.
As to `C=C1CC[C@H](O)CC1=C/C=C1\CCC[C@]2(C)[C@@H]([C@H](C)CCCC(C)(C)O)CC[C@@H]12`, the Potency result in [1], in experiment [4], in experiment [6], in [7], in [8] and in experiment [9] was “inactive” each time. Besides, the Potency in experiment [2] was 11.9 µM (active); in experiment [3] it was 13.3 µM (active); in [5] it was 5.31 µM (active).
For `COc1ccc(/C=C/C(=O)OCCC(C)C)cc1`, the Potency result in experiment [10], in experiment [2], in experiment [3], in experiment [4], in [5] and in [6] was “inactive” each time. The Potency result in experiment [7], in experiment [8] and in [9] was “inactive” throughout.
Take `COC(F)(F)C(Cl)Cl`: the Potency entry in experiment [1], in [2], in experiment [3], in experiment [4], in experiment [5] and in experiment [6] was “inactive” throughout. The Potency entry in experiment [7], in experiment [8] and in [9] was “inactive” throughout.
`CC(=O)N[C@@H](C=O)[C@@H](O)[C@H](O)[C@H](O)CO`: the Potency entry in experiment [1], in experiment [2], in experiment [3], in experiment [4], in [5] and in [6] was “inactive” throughout. In addition, the Potency result in [7], in [8] and in experiment [9] was “inactive” throughout.
For the compound `CC1CCC(NC(=O)N(CCCl)N=O)CC1` (stereo not drawn), the Potency result in experiment [10], in [2], in [3], in experiment [4], in [5] and in [6] was “inactive” throughout. In addition, the Potency entry in experiment [7], in [8] and in experiment [9] was “inactive” in each case.
Regarding `COc1ccc(C(=O)CCC(=O)O)c2ccccc12`, the Potency entry in [1], in experiment [2], in [3], in experiment [4], in experiment [5] and in [6] was “inactive” throughout. For the same compound, the Potency result in experiment [7], in experiment [8] and in [9] was “inactive” in each case.
Regarding `CCCC(=O)Nc1ncnc2c1ncn2[C@@H]1O[C@@H]2COP(=O)(O)O[C@H]2[C@H]1OC(=O)CCC`, the Potency result in experiment [10], in [2], in experiment [3], in experiment [4], in [5] and in experiment [6] was “inactive” each time. Moreover, the Potency result in experiment [7], in [8] and in experiment [9] was “inactive” throughout.
For `C[C@@H]1C[C@H]2[C@@H]3CCC4=CC(=O)C=C[C@]4(C)[C@@]3(F)[C@@H](O)C[C@]2(C)[C@@]1(O)C(=O)COC(=O)c1cccc(S(=O)(=O)O)c1`, the Potency entry in experiment [10], in experiment [2], in experiment [3], in [4], in [6] and in [7] was “inactive” throughout. The Potency result in experiment [8] and in [9] was “inactive” in each case.
For `CCNC(=O)[C@@H]1CCCN1C(=O)[C@H](CCCN=C(N)N)NC(=O)[C@H](CC(C)C)NC(=O)[C@@H](Cc1c[nH]c2ccccc12)NC(=O)[C@H](Cc1ccc(O)cc1)NC(=O)[C@H](CO)NC(=O)[C@H](Cc1c[nH]c2ccccc12)NC(=O)[C@H](Cc1cnc[nH]1)NC(=O)[C@@H]1CCC(=O)N1`, the Potency entry in [1], in [6], in experiment [7], in [8] and in [9] was “inactive” in each case. Moreover, the Potency was 8.41 µM (active) in experiment [2], 8.41 µM (active) in experiment [3], 29.8 µM (active) in experiment [4] and 27.8 µM (active) in experiment [5].
With `FCOC(C(F)(F)F)C(F)(F)F`, the Potency entry in experiment [1], in experiment [2], in experiment [3], in [4], in [5] and in [6] was “inactive” in each case. Besides, the Potency entry in experiment [7], in experiment [8] and in experiment [9] was “inactive” each time.
For the compound `C=CCCCCCCCCC(=O)OC`, the Potency result in experiment [1], in experiment [2], in [3], in [4], in experiment [5] and in experiment [6] was “inactive” in each case. The Potency entry in experiment [7], in experiment [8] and in experiment [9] was “inactive” in each case.
For `COC(=O)CCC[N+](C)(C)C`, the Potency result in [1], in experiment [2], in experiment [3], in experiment [4], in experiment [5] and in experiment [6] was “inactive” each time. The Potency entry in experiment [7], in experiment [8] and in experiment [9] was “inactive” in each case.
For `O=C(COc1ccc(Cl)cc1)OCCNC12CC3CC(CC(C3)C1)C2`, the Potency entry in [1], in experiment [2], in experiment [3], in experiment [4], in experiment [5] and in experiment [6] was “inactive” each time. The Potency result in experiment [7], in experiment [8] and in [9] was “inactive” throughout.
Take `O=C(O)[C@H]1/C(=C/CO)O[C@@H]2CC(=O)N21`: the Potency entry in [1], in experiment [2], in [3], in [4], in [5] and in experiment [6] was “inactive” throughout. Besides, the Potency entry in experiment [7], in experiment [8] and in [9] was “inactive” in each case.
`C[C@H](CCCC(C)(C)O)[C@H]1CC[C@H]2[C@@H]3CC=C4C[C@@H](O)CC[C@]4(C)[C@H]3CC[C@]12C`: the Potency entry in experiment [1], in [2], in experiment [3], in experiment [4], in [5] and in [6] was “inactive” each time. The Potency result in experiment [7], in [8] and in experiment [9] was “inactive” each time.
For `CC1(C)S[C@@H]2[C@H](NC(=O)[C@H](N)c3ccccc3)C(=O)N2[C@H]1C(=O)OCOC(=O)[C@@H]1N2C(=O)C[C@H]2S(=O)(=O)C1(C)C`, the Potency result in [1], in [2], in [3], in experiment [4], in experiment [5] and in experiment [6] was “inactive” each time. Also, the Potency result in experiment [7], in [8] and in [9] was “inactive” throughout.
